Among the data in PubChem BioAssay (EPA / NIEHS) are outcome and AC50 values, retold here.

Inconclusive results are not listed. Calls of active or inactive are those of the source. The calls were made as follows: active = hit-call score of the fitted dose curve at least 0.9, where 1 is the maximum; inconclusive = response in the unintended direction; inactive = score below 0.9.

Estrogen receptor (Homo sapiens), sequence (P03372 whole entry, looked up, the tested form may be a part): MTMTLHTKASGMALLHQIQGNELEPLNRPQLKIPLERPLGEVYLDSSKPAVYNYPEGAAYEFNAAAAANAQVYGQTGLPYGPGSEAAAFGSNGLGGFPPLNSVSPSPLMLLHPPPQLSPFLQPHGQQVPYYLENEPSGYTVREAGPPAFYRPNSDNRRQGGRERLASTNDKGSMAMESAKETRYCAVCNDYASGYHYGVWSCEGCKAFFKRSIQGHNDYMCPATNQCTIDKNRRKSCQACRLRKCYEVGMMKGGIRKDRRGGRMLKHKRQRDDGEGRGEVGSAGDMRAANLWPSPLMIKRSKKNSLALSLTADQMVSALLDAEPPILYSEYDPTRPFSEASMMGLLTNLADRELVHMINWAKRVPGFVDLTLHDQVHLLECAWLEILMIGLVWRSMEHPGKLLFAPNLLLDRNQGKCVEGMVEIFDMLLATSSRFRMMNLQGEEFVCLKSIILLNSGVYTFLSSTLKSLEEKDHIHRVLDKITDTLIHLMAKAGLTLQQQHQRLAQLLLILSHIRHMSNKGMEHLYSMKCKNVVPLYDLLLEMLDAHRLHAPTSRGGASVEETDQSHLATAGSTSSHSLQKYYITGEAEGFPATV

In the test the target is Estrogen receptor (Homo sapiens) (UniProt P03372). Nature of the test: ATG_ERa_TRANS: Attagene TRANS-FACTORIAL HepG2 Assay for human Estrogen Receptor alpha (ERa) (AID 2282970). The conditions noted are these: HepG2 Attagene TRANS ERa GAL4 reporter, mRNA. Here is the method:
ATG_TRANS is a cell-based, multiplexed-readout assay that uses HepG2, a human liver cell line, with measurements taken at 24 hours after chemical dosing in a 24-well plate.ATG_ERa_TRANS is one of 30 assay component(s) measured or calculated from the ATG_TRANS assay. It is designed to make measurements of mRNA induction, a form of inducible reporter, as detected with fluorescence intensity signals by Reverse transcription polymerase chain reaction (RT-PCR) and Capillary electrophoresis technology.Data from the assay component ATG_ERa_TRANS was analyzed into 1 assay endpoint. This assay endpoint, ATG_ERa_TRANS, was analyzed in the positive analysis fitting direction relative to DMSO as the negative control and baseline of activity. Using a type of inducible reporter, measures of mRNA for gain-of-signal activity can be used to understand the reporter gene at the transcription factor-level as they relate to the gene ESR1. Furthermore, this assay endpoint can be referred to as a primary readout, because this assay has produced multiple assay endpoints where this one serves a reporter gene function. To generalize the intended target to other relatable targets, this assay endpoint is annotated to the nuclear receptor intended target family, where the subfamily is steroidal.
Human liver HepG2 cells are transiently transfected with multiple reporter transcription units (MRTUs) in 6-well plates using FuGene 6 reagent (Roche; 3 ml FuGene/1 mg DNA). The MRTU constructs are regulated by a cis-regulating element (promoter). […] A major difference between the CIS and TRANS system is that in CIS activities of endogenous TFs are measured, whereas the TRANS assay evaluates changes in activities of exogenous, chimeric NR-Gal4 proteins. […] At the end of 24 hour incubation, total RNA was isolated using TriZol reagent (Invitrogen). The isolated RNA is then reverse-transcribed using oligo(dT) primer and Mo-MLV reverse transcriptase (Invitrogen) with DNAse I (Ambion) treatment for 30 min. The one-tenth of the produced cDNA was amplified by PCR using Taq DNA polymerase (Invitrogen) and two reporter sequence-specific primers. The PCR products were fluorescently labeled by primer extension with 6-arboxyfluorescein (6-FAM) 5'-labeled reporter sequence-specific primer (2 min at 95 C, 20 s at 68 C and 10 min at 72 C) and these products were digested with 5U of HpaI (New England Biolabs) for 2h at 37 C. […] The raw capillary electrophoresis data was processed using Attagraph software (Attagene).
In the case of `Cc1cccc(C(=O)O)c1`, the call was inactive.

With `CCCCCc1ccc(Cl)cc1`, the compound was classed as inactive.

Regarding `O=C(c1ccccc1)C1CCC1`, the result was inactive.

With `CN(C)c1ccc(N=Nc2ccccc2C(=O)O)cc1`, the result was inactive.

Take `Cc1c(C)c([N+](=O)[O-])c(C(C)(C)C)c([N+](=O)[O-])c1C`: the compound was classed as inactive.

In the case of `CCCCCCCCc1ccc(Nc2ccc(CCCCCCCC)cc2)cc1`, the call was inactive.

On to `CC(C)C1=CC2=CC[C@@H]3[C@](C)(CCC[C@@]3(C)C(=O)O)[C@H]2CC1`, for which the concentration at half-maximal activity (AC50) was 31.9 µM (active).

As for `Cc1cccc(OCCOc2cccc(C)c2)c1`, the outcome was inactive.

Turning to `CC(C)(Oc1ccc(C2CC2(Cl)Cl)cc1)C(=O)O` (stereo not given), the call was inactive.

In the case of `C=CCOCC(O)CCl` (stereo not given), the call was inactive.

Consider `CCCCCCCCCCOC(C)=O`, for which the concentration at half-maximal activity (AC50) is 47.2 µM (active).

In the case of `C=C[C@](C)(O)CC[C@@H]1[C@@]2(C)CCCC(C)(C)[C@@H]2CC[C@@]1(C)O`, the outcome was inactive.

Take `Nc1ccc(N)c(Cl)c1`: the AC50 was 25.5 µM (active).

Turning to `CCOC(=O)Cc1cccc2ccccc12`, the compound was called inactive.

As for `O=C(O)C(c1ccc(Cl)cc1)c1ccc(Cl)cc1`, the half-maximal activity concentration (AC50) is 7.33 µM (active).

`Cc1ccc([N+](=O)[O-])cc1S(=O)(=O)O`: the compound was called inactive.

Regarding `CC1=CC[C@H](C(C)C)C=C1`, the compound was classed as inactive.

For the compound `CCCCCCCCCCC=CC#N`, the AC50 was 73.1 µM (active).

With `C=C(C)C(=O)OCC(C)C`, the compound was classed as inactive.

As for `O=Nc1ccc(O)cc1`, the AC50 is 48.5 µM (active).

As to `CC(C)c1ccc2c(c1)CC[C@H]1[C@](C)(CN)CCC[C@]21C`, the compound was called inactive.

As to `OCCN(CCO)c1ccccc1`, the call was inactive.

As for `Nc1ccc(N=Nc2ccccc2)c(N)n1`, the concentration at half-maximal activity (AC50) is 27.8 µM (active).

On to `c1ccc2c(c1)ccc1ncccc12`, for which the compound was called inactive.

With `COc1ccc([C@@H]2CC(=O)c3c(O)cc(O[C@@H]4O[C@H](CO[C@@H]5O[C@@H](C)[C@H](O)[C@@H](O)[C@H]5O)[C@@H](O)[C@H](O)[C@H]4O)cc3O2)cc1OC`, the result was inactive.

With `C=CC(C)(CCC=C(C)C)OC(=O)C(C)C` (stereo not given), the half-maximal activity concentration (AC50) was 38 µM (active).

`[Cl][In]([Cl])[Cl]`: the compound was called inactive.

For the compound `CCCCCCCC[N+](C)(CCCCCCCC)CCCCCCCC`, the call was inactive.

For `C1CN(SSN2CCOCC2)CCO1`, the outcome was inactive.

Turning to `CCCCC(CC)COCC1CO1` (stereo not given), the result was inactive.

For `O=S1(=O)OC(c2ccc(O)cc2)(c2ccc(O)cc2)c2ccccc21`, the AC50 is 23.2 µM (active).

Turning to `CCC(C)(C)C1CCCCC1OC(C)=O` (stereo not given), the result was inactive.

As for `CC(C)CCCCCOC(=O)CCS`, the result was inactive.

Take `COc1ccc(-c2coc3cc(O)ccc3c2=O)cc1`: the half-maximal activity concentration (AC50) is 1.21 µM (active).

With `CCC(C)OC(=O)c1ccc(O)cc1` (stereo not given), the half-maximal activity concentration (AC50) is 0.75 µM (active).

Take `CCOC(=O)CC(C(C)=O)C(C)=O`: the result was inactive.

With `CC(=O)OC1C2(C)CCC(C2)C1(C)C` (stereo not given), the compound was called inactive.

Take `CC(=O)c1ccc[nH]1`: the compound was called inactive.

With `Nc1ccc(-c2ccc(F)cc2)cc1`, the AC50 is 26.9 µM (active).

In the case of `c1ccc(CNCc2ccccc2)cc1`, the outcome was inactive.

Broadly, the AC50 is the midpoint of the concentration-response curve, whichever way the signal moves.
